PubChem BioAssay AID1159580 (chemical genetic matrix, 2015)
Several values for one entry are separate records, joined by “and”; a condition that tells them apart may be missing. Equal entries are not always repeated. About 2,000 (36%) of roughly 5,500 compounds were called active. Roughly 18% stayed inconclusive and do not appear here. Cut-off read from the data, not from the text of the source: active = normalized growth mostly below about 0.91 (no sharp cut-off); inconclusive = no clear call, values can overlap the other calls; inactive = mostly above about 0.92. This is one part of the list.

Assay: chemical genetic growth profiling, strain panel (AID 1159580);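 note: tested at 20 µM; growth read once vehicle control cultures reached saturation at 30 °C; 1 = growth at the plate median or of vehicle wells; lower values mean less growth of the strain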
Details: growth OD

Measured: normalized growth

CC(=O)O[C@@H]1CC2C(C)(C)C(=O)C=C[C@]2(C)C2CC[C@]3(C)C(=CC(=O)O[C@H]3c3ccoc3)[C@@]21C (stereo partly drawn)
inactive: S. cerevisiae deletion strains, locus YAL013W, strain DEP1, active compounds read low 0.996 | S. cerevisiae deletion strains, locus YAL021C, strain ccr4, active compounds read low 1.01 | S. cerevisiae deletion strains, locus YAL026C, strain drs2, active compounds read low 1.01 | S. cerevisiae deletion strains, locus YAL030W, strain snc1, active compounds read low 1 | S. cerevisiae deletion strains, locus YBL061C, strain skt5, active compounds read low 1.03 | S. cerevisiae deletion strains, locus YBR009C, strain hhf1, active compounds read low 1.01 | S. cerevisiae deletion strains, locus YBR021W, strain FUR4, active compounds read low 0.988 | S. cerevisiae deletion strains, locus YBR023C, strain chs3, active compounds read low 1 | S. cerevisiae deletion strains, locus YBR171W, strain sec66, active compounds read low 1.01 | S. cerevisiae deletion strains, locus YBR229C, strain ROT2, active compounds read low 0.941 | S. cerevisiae deletion strains, locus YBR231C, strain swc5, active compounds read low 0.998 | S. cerevisiae deletion strains, locus YBR279W, strain paf1, active compounds read low 1.01 | S. cerevisiae deletion strains, locus YCL011C, strain gbp2, active compounds read low 0.993 | S. cerevisiae deletion strains, locus YCL016C, strain dcc1, active compounds read low 1.01 | S. cerevisiae deletion strains, locus YCL029C, strain bik1, active compounds read low 0.977 | S. cerevisiae deletion strains, locus YCL069W, strain vba3, active compounds read low 1 | S. cerevisiae deletion strains, locus YCR088W, strain abp1, active compounds read low 1.01 | S. cerevisiae deletion strains, locus YDL005C, strain med2, active compounds read low 0.995 | S. cerevisiae deletion strains, locus YDL035C, strain GPR1, active compounds read low 0.964 | S. cerevisiae deletion strains, locus YDL040C, strain nat1, active compounds read low 1 | S. cerevisiae deletion strains, locus YDL074C, strain BRE1, active compounds read low 0.979 | S. cerevisiae deletion strains, locus YDL101C, strain DUN1, active compounds read low 1 | S. cerevisiae deletion strains, locus YDL185W, strain tfp1, active compounds read low 0.959 | S. cerevisiae deletion strains, locus YDL192W, strain arf1, active compounds read low 0.978 | S. cerevisiae deletion strains, locus YDR001C, strain nth1, active compounds read low 1.01 | S. cerevisiae deletion strains, locus YDR069C, strain doa4, active compounds read low 1.02 | S. cerevisiae deletion strains, locus YDR101C, strain arx1, active compounds read low 0.956 | S. cerevisiae deletion strains, locus YDR137W, strain rgp1, active compounds read low 1.05 | S. cerevisiae deletion strains, locus YDR159W, strain sac3, active compounds read low 1.01 | S. cerevisiae deletion strains, locus YDR162C, strain NBP2, active compounds read low 0.988 | S. cerevisiae deletion strains, locus YDR195W, strain ref2 0.968 | S. cerevisiae deletion strains, locus YDR297W, strain sur2, active compounds read low 0.992 | S. cerevisiae deletion strains, locus YDR318W, strain mcm21, active compounds read low 0.983 | S. cerevisiae deletion strains, locus YDR334W, strain swr1, active compounds read low 1.01 | S. cerevisiae deletion strains, locus YDR335W, strain msn5, active compounds read low 1.01 | S. cerevisiae deletion strains, locus YDR388W, active compounds read low 0.983 | S. cerevisiae deletion strains, locus YDR392W, strain spt3, active compounds read low 1.01 | S. cerevisiae deletion strains, locus YDR502C, strain sam2, active compounds read low 1.02 | S. cerevisiae deletion strains, locus YEL003W, strain gim4, active compounds read low 1.01 | S. cerevisiae deletion strains, locus YEL037C, strain rad23, active compounds read low 1 | S. cerevisiae deletion strains, locus YEL061C, strain CIN8 (second series), active compounds read low 1.01 | S. cerevisiae deletion strains, locus YER015W, strain faa2, active compounds read low 1.01 | S. cerevisiae deletion strains, locus YER016W, strain bim1, active compounds read low 1.01 | S. cerevisiae deletion strains, locus YER110C, active compounds read low 0.966 | S. cerevisiae deletion strains, locus YER111C, strain swi4, active compounds read low 1.01 | S. cerevisiae deletion strains, locus YER155C, strain BEM2 (second series), active compounds read low 1 | S. cerevisiae deletion strains, locus YER155C, strain BEM2, active compounds read low 0.989 | S. cerevisiae deletion strains, locus YER167W, strain BCK2, active compounds read low 0.975 | S. cerevisiae deletion strains, locus YFR010W, strain ubp6, active compounds read low 1.01 | S. cerevisiae deletion strains, locus YGL078C, strain dbp3, active compounds read low 1.02 | S. cerevisiae deletion strains, locus YGL086W, strain mad1, active compounds read low 0.992 | S. cerevisiae deletion strains, locus YGL167C, strain pmr1, active compounds read low 1 | S. cerevisiae deletion strains, locus YGL173C, strain kem1, active compounds read low 1 | S. cerevisiae deletion strains, locus YGL227W, strain vid30, active compounds read low 1.01 | S. cerevisiae deletion strains, locus YGL240W, strain doc1, active compounds read low 1 | S. cerevisiae deletion strains, locus YGL248W, strain PDE1, active compounds read low 1.01 | S. cerevisiae deletion strains, locus YGL253W, strain hxk2, active compounds read low 0.998 | S. cerevisiae deletion strains, locus YGR135W, strain pre9, active compounds read low 1.1 | S. cerevisiae deletion strains, locus YGR252W, strain gcn5, active compounds read low 1.04 | S. cerevisiae deletion strains, locus YHR013C, strain ard1, active compounds read low 0.988 | S. cerevisiae deletion strains, locus YHR027C, strain rpn1, active compounds read low 0.993 | S. cerevisiae deletion strains, locus YHR030C, strain SLT2, active compounds read low 1.02 | S. cerevisiae deletion strains, locus YHR079C, strain IRE1 (second series), active compounds read low 0.982 | S. cerevisiae deletion strains, locus YHR079C, strain IRE1, active compounds read low 0.997 | S. cerevisiae deletion strains, locus YHR094C, strain hxt1, active compounds read low 0.969 | S. cerevisiae deletion strains, locus YHR129C, strain ARP1, active compounds read low 0.993 | S. cerevisiae deletion strains, locus YHR142W, strain chs7, active compounds read low 1.04 | S. cerevisiae deletion strains, locus YHR200W, strain rpn10, active compounds read low 0.994 | S. cerevisiae deletion strains, locus YIL066C, strain RNR3, active compounds read low 0.956 | S. cerevisiae deletion strains, locus YIL073C, strain SPO22, active compounds read low 0.989 | S. cerevisiae deletion strains, locus YIL125W, strain kgd1, active compounds read low 0.981 | S. cerevisiae deletion strains, locus YIR030C, strain dcg1, active compounds read low 0.987 | S. cerevisiae deletion strains, locus YJL092W, strain hpr5, active compounds read low 1 | S. cerevisiae deletion strains, locus YJL095W, strain BCK1 (second series), active compounds read low 0.999 | S. cerevisiae deletion strains, locus YJL095W, strain BCK1, active compounds read low 1.06 and 1.03 | S. cerevisiae deletion strains, locus YJL115W, strain asf1, active compounds read low 1 | S. cerevisiae deletion strains, locus YJL129C, strain trk1, active compounds read low 1.02 | S. cerevisiae deletion strains, locus YJL134W, strain LCB3, active compounds read low 0.97 | S. cerevisiae deletion strains, locus YJL154C, strain vps35, active compounds read low 1 | S. cerevisiae deletion strains, locus YJL164C, strain tpk1, active compounds read low 1 | S. cerevisiae deletion strains, locus YJL166W, strain qcr8, active compounds read low 1 | S. cerevisiae deletion strains, locus YJL168C, strain set2, active compounds read low 0.995 | S. cerevisiae deletion strains, locus YJL187C, strain SWE1 (second series), active compounds read low 1.03 | S. cerevisiae deletion strains, locus YJR066W, strain TOR1, active compounds read low 0.96 | S. cerevisiae deletion strains, locus YKL009W, strain mrt4, active compounds read low 0.986 | S. cerevisiae deletion strains, locus YKL068W, active compounds read low 0.992 | S. cerevisiae deletion strains, locus YKL085W, strain MDH1 (second series), active compounds read low 0.996 | S. cerevisiae deletion strains, locus YKL085W, strain MDH1, active compounds read low 0.996 | S. cerevisiae deletion strains, locus YKL160W, strain elf1, active compounds read low 1.01 | S. cerevisiae deletion strains, locus YKR001C, strain vps1, active compounds read low 0.985 | S. cerevisiae deletion strains, locus YKR026C, strain gcn3, active compounds read low 1.01 | S. cerevisiae deletion strains, locus YKR091W, strain srl3, active compounds read low 1 | S. cerevisiae deletion strains, locus YLL001W, strain dnm1, active compounds read low 1.01 | S. cerevisiae deletion strains, locus YLL026W, active compounds read low 1.02 | S. cerevisiae deletion strains, locus YLL041C, strain sdh2, active compounds read low 1.02 | S. cerevisiae deletion strains, locus YLR027C, strain aat2, active compounds read low 1.01 | S. cerevisiae deletion strains, locus YLR039C, strain RIC1, active compounds read low 0.971 | S. cerevisiae deletion strains, locus YLR058C, strain SHM2, active compounds read low 0.981 | S. cerevisiae deletion strains, locus YLR102C, strain apc9, active compounds read low 0.974 | S. cerevisiae deletion strains, locus YLR113W, strain HOG1, active compounds read low 0.962 | S. cerevisiae deletion strains, locus YLR221C, strain rsa3, active compounds read low 1 | S. cerevisiae deletion strains, locus YLR258W, strain gsy2, active compounds read low 1 | S. cerevisiae deletion strains, locus YLR262C, strain YPT6 (second series), active compounds read low 1.01 | S. cerevisiae deletion strains, locus YLR268W, strain sec22, active compounds read low 0.964 | S. cerevisiae deletion strains, locus YLR320W, strain mms22, active compounds read low 1.01 | S. cerevisiae deletion strains, locus YLR342W, strain FKS1 (second series), active compounds read low 1 | S. cerevisiae deletion strains, locus YLR342W, strain FKS1, active compounds read low 0.999 | S. cerevisiae deletion strains, locus YLR357W, strain rsc2, active compounds read low 1.03 | S. cerevisiae deletion strains, locus YLR370C, strain arc18, active compounds read low 1.02 | S. cerevisiae deletion strains, locus YLR371W, strain rom2, active compounds read low 0.967 | S. cerevisiae deletion strains, locus YLR384C, strain iki3, active compounds read low 1.02 | S. cerevisiae deletion strains, locus YLR418C, strain cdc73, active compounds read low 1.04 | S. cerevisiae deletion strains, locus YML016C, strain PPZ1, active compounds read low 0.973 | S. cerevisiae deletion strains, locus YML032C, strain rad52, active compounds read low 0.966 | S. cerevisiae deletion strains, locus YML120C, strain ndi1, active compounds read low 0.993 | S. cerevisiae deletion strains, locus YML124C, strain tub3, active compounds read low 0.989 | S. cerevisiae deletion strains, locus YMR058W, strain fet3, active compounds read low 1 | S. cerevisiae deletion strains, locus YMR078C, strain ctf18, active compounds read low 0.983 | S. cerevisiae deletion strains, locus YMR125W, strain sto1, active compounds read low 0.999 | S. cerevisiae deletion strains, locus YMR129W, active compounds read low 1 | S. cerevisiae deletion strains, locus YMR205C, strain PFK2, active compounds read low 1 | S. cerevisiae deletion strains, locus YMR223W, strain ubp8, active compounds read low 1.01 | S. cerevisiae deletion strains, locus YMR231W, strain pep5, active compounds read low 1.01 | S. cerevisiae deletion strains, locus YMR307W, strain GAS1, active compounds read low 0.896 | S. cerevisiae deletion strains, locus YNL067W, strain RPL9B, active compounds read low 1.04 | S. cerevisiae deletion strains, locus YNL071W, strain lat1, active compounds read low 1.01 | S. cerevisiae deletion strains, locus YNL153C, strain GIM3, active compounds read low 1.02 | S. cerevisiae deletion strains, locus YNL183C, strain NPR1, active compounds read low 0.993 | S. cerevisiae deletion strains, locus YNL209W, strain ssb2, active compounds read low 0.991 | S. cerevisiae deletion strains, locus YNL233W, strain BNI4, active compounds read low 1.02 | S. cerevisiae deletion strains, locus YNL248C, strain rpa49, active compounds read low 1.02 | S. cerevisiae deletion strains, locus YNL250W, strain rad50, active compounds read low 0.994 | S. cerevisiae deletion strains, locus YNL271C, strain bni1, active compounds read low 0.988 | S. cerevisiae deletion strains, locus YNL298W, strain CLA4, active compounds read low 0.963 | S. cerevisiae deletion strains, locus YNL307C, strain MCK1, active compounds read low 0.991 | S. cerevisiae deletion strains, locus YNL322C, strain KRE1 (second series), active compounds read low 1 | S. cerevisiae deletion strains, locus YNR049C, strain mso1, active compounds read low 1.02 | S. cerevisiae deletion strains, locus YNR052C, strain pop2, active compounds read low 1.02 | S. cerevisiae deletion strains, locus YOL006C, strain TOP1, active compounds read low 0.97 | S. cerevisiae deletion strains, locus YOL012C, strain htz1 0.746 | S. cerevisiae deletion strains, locus YOL147C, strain pex11, active compounds read low 0.982 | S. cerevisiae deletion strains, locus YOR001W, strain rrp6, active compounds read low 1.01 | S. cerevisiae deletion strains, locus YOR061W, strain CKA2, active compounds read low 0.948 | S. cerevisiae deletion strains, locus YOR069W, strain VPS5, active compounds read low 0.992 | S. cerevisiae deletion strains, locus YOR070C, strain gyp1, active compounds read low 1.02 | S. cerevisiae deletion strains, locus YOR080W, strain dia2, active compounds read low 0.995 | S. cerevisiae deletion strains, locus YOR083W, strain WHI5, active compounds read low 1 | S. cerevisiae deletion strains, locus YOR106W, strain vam3, active compounds read low 1.01 | S. cerevisiae deletion strains, locus YOR136W, strain idh2, active compounds read low 0.986 | S. cerevisiae deletion strains, locus YOR144C, strain elg1, active compounds read low 0.979 | S. cerevisiae deletion strains, locus YOR184W, strain ser1, active compounds read low 0.935 | S. cerevisiae deletion strains, locus YOR231W, strain MKK1, active compounds read low 1.03 | S. cerevisiae deletion strains, locus YOR265W, strain rbl2, active compounds read low 1.03 | S. cerevisiae deletion strains, locus YOR270C, strain vph1, active compounds read low 1.07 | S. cerevisiae deletion strains, locus YOR290C, strain snf2, active compounds read low 0.996 | S. cerevisiae deletion strains, locus YOR316C, strain cot1, active compounds read low 0.981 | S. cerevisiae deletion strains, locus YPL051W, strain arl3, active compounds read low 1.01 | S. cerevisiae deletion strains, locus YPL078C, strain atp4, active compounds read low 1 | S. cerevisiae deletion strains, locus YPL106C, strain sse1, active compounds read low 0.986 | S. cerevisiae deletion strains, locus YPL240C, strain hsp82, active compounds read low 1 | S. cerevisiae deletion strains, locus YPL241C, strain CIN2, active compounds read low 0.981 | S. cerevisiae deletion strains, locus YPL256C, strain CLN2, active compounds read low 1 | S. cerevisiae deletion strains, locus YPR119W, strain clb2, active compounds read low 0.988 | S. cerevisiae deletion strains, locus YPR141C, strain kar3, active compounds read low 0.992 | S. cerevisiae deletion strains, locus YPR163C, strain tif3, active compounds read low 0.971 | S. cerevisiae deletion strains, locus YPR167C, strain met16, active compounds read low 0.997 | S. cerevisiae deletion strains, strain wtn01, active compounds read low 0.961 | S. cerevisiae strains, strain wild type, active compounds read low 0.97
